High-throughput results: PubChem BioAssay, National Center for Advancing Translational Sciences (NCATS)
Cycloheximide cs: Cycloheximide Counterscreen for Small Molecule Inhibitors of Shiga Toxin; cell reporter, cycloheximide protein synthesis inhibition counterscreen; max response, %; 12% of 300,000 active; in the data active means max response mostly above about 13%, no sharp cut-off; inactive means mostly below about 14%; further: read at 38.3 µM for the half of the compounds with a filed dose; 0% is about no effect
Shiga inhibitor: A qHTS for Small Molecule Inhibitors of Shiga Toxin. 9.2% of 290,000 active. inhibition, % at 38.7 µM. Vero cells, Shiga toxin protein synthesis inhibition reporter; in the data active means inhibition mostly above about 28%, no sharp cut-off; inactive means mostly below about 43%; further: 0% is about no effect
RE007 growth inh: qHTS Assay for Inhibitors of the HIV-1 protein Vpr; S. pombe RE007 Vpr strain, BacTiter-Glo ATP luminescence, 24 h; Potency, µM (titrated, usually from 92.2 µM), for inactives: at the top dose activity change, negative = less growth, usual class: inhibitors; 0.21% of 360,000 active; AID 651644, 2012; active means well fitted falling curve with a large enough effect; further: potency means the concentration at half of the fitted maximal effect; on the % scale 0 is the no-effect control and ±100 the full control effect; nearly all actives have a fitted effect of over 50% in size
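Fission yeast RE007 carrying one integrated HIV-1 vpr copy, seeded at OD 0.01 in PMG+AL medium with 23 nL pinned compound. Grown 24 h at 30 degrees; viability read by BacTiter-Glo luminescence after 5 min.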
LmPK inh: qHTS Assay for Inhibitors of Leishmania Mexicana Pyruvate Kinase (LmPK). purified LmPK, Kinase-Glo ATP luminescence, 1 h. Potency, µM (titrated, usually from 57.5 µM), inactives show at the highest dose activity change, negative = inhibition, actives largely listed as inhibitors. 0.37% of 290,000 active. AID 1721, 2009; further: potency means the concentration at half of the fitted maximal effect; on the % scale 0 is the no-effect control and ±100 the full control effect
Target sequence (Q27686 whole entry, looked up): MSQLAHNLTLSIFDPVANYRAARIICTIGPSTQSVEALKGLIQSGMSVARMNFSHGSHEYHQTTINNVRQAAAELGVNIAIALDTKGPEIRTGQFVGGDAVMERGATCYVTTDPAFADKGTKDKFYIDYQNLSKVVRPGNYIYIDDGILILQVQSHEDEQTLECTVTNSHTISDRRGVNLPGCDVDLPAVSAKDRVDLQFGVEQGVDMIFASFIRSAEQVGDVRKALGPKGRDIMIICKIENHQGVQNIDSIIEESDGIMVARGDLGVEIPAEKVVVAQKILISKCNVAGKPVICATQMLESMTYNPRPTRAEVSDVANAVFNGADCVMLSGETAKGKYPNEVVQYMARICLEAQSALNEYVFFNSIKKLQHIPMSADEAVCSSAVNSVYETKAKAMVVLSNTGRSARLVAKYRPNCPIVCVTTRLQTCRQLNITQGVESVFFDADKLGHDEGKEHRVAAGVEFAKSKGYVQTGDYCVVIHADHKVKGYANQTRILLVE
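ATP generated from ADP (0.1 mM) and PEP (0.5 mM) by 0.1 nM LmPK over 1 h at room temperature (pH 7.2 imidazole buffer) was detected by coupled luciferase luminescence. Values were normalized to uninhibited and no-enzyme wells.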
Giardia FBPA inh: qHTS Assay for Inhibitors of Fructose-1,6-bisphosphate Aldolase from Giardia Lamblia; Potency, µM (doses to about 59.6 µM), for the others: at the highest dose activity, negative = inhibition, actives largely listed as inhibitors; A8B2U2; 0.71% of 290,000 active; AID 2451, 2010; purified Giardia FBPA; further: potency means the concentration at half of the fitted maximal effect; on the % scale 0 is the no-effect control and ±100 the full control effect; nearly all actives have a fitted effect of over 55% in size
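Giardia FBPA (40 nM reagent) was preincubated 10 min at RT with compound (up to 57.5 uM final), then substrate plus GAPDH/TPI/NAD/arsenate coupling system with diaphorase/resazurin was added; resorufin fluorescence (525/598 nm) was read after 20 min.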
Tb PYK inh: qHTS of Trypanosoma Brucei Inhibitors; pyruvate kinase (Trypanosoma brucei), Q57TT1; AID 624173, 2012; Potency, µM (top dose mostly 76.8 µM), for inactives: top-dose activity, negative = inhibition, actives largely listed as inhibitors; 0.12% of 410,000 active; TbPYK enzyme, Kinase-Glo Plus ATP luminescence, 45 min; further: potency means the concentration at half of the fitted maximal effect; on the % scale 0 is the no-effect control and ±100 the full control effect; nearly all actives have a fitted effect of over 50% in size
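Readout: single end-point luminescence (Kinase-Glo Plus, 10 min). Reaction conditions were TbPYK/substrate plus 130 uM ADP, 45 min at RT, pH 7.2 TEA buffer. No-enzyme wells served as controls, and data were normalized before concentration-response fitting.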
An asterisk follows results filed as active. Many of the other results were omitted from the sample, so hits are more common in it than they were. Unless noted, the call rests on the fitted dose curve; in most records, active means well fitted curve in the direction sought with a large enough effect; inconclusive means small, poorly fitted or top-dose-only effect, or another doubt; inactive means no such curve, though single readings can be large; an effect the other way counts as inactive or inconclusive.

For Cc1cc(NC(=O)c2cccc(Br)c2)n[nH]1 the results were RE007 growth inh 13% and Tb PYK inh 6%.
`COc1ccc(S(=O)(=O)Cc2ccc(C(=O)NC3CCCCCC3)o2)cc1` gave Cycloheximide cs -2, Shiga inhibitor -3, RE007 growth inh 7%, LmPK inh 1% and Tb PYK inh 4%.
For N#Cc1cccc(CS(=O)(=O)c2nnnn2C2CCCCC2)c1 the results were Giardia FBPA inh -7%.
`Cc1cc(C)n(CCc2nc(-c3ccc(C(C)(C)C)cc3)cs2)n1` gave Cycloheximide cs 0, Shiga inhibitor 7, RE007 growth inh -12%, LmPK inh 1%, Giardia FBPA inh -3% and Tb PYK inh 5%.
Screening CCOC(=O)C1CCCN(C(=O)c2cc(-c3ccc(C)cc3)on2)C1 (stereo not drawn) returned Cycloheximide cs 58*, Shiga inhibitor 113*, RE007 growth inh 8%, LmPK inh -1%, Giardia FBPA inh 0% and Tb PYK inh -12%.
O=C(c1cc2ccccc2oc1=O)N(Cc1cccs1)C1CCS(=O)(=O)C1 (stereo not drawn) was read as Cycloheximide cs 47*, Shiga inhibitor 144*, RE007 growth inh 5%, LmPK inh -15%, Giardia FBPA inh 4% and Tb PYK inh -3%.
Screening O=C(COc1ccc(Br)cc1CO)Nc1ccc(S(=O)(=O)N2CCCCC2)cc1 returned RE007 growth inh 0% and Tb PYK inh 4%.
`CCSCC1COC(c2cccn2Cc2ccc(C)cc2)=N1` (stereo not drawn) gave Cycloheximide cs 39*, Shiga inhibitor 91, RE007 growth inh -9%, LmPK inh -6%, Giardia FBPA inh 1% and Tb PYK inh -4%.
Screening O=C(COC(=O)c1ccc(Cl)s1)c1ccc[nH]1 returned Cycloheximide cs 27*, Shiga inhibitor 73*, RE007 growth inh 13%, LmPK inh 2%, Giardia FBPA inh 0% and Tb PYK inh -14%.
`COc1ccc2c(=O)c(C(=O)NCCc3ccc(OC)c(OC)c3)c[nH]c2c1` gave Cycloheximide cs -1, Shiga inhibitor -9, RE007 growth inh 10%, LmPK inh 6%, Giardia FBPA inh -10% and Tb PYK inh -1%.
`Cc1cc(C(=O)N/N=C/c2ccc(O)c(O)c2O)c(C)n1-c1ccccc1` gave Cycloheximide cs 54*, Shiga inhibitor 73*, RE007 growth inh 13%, LmPK inh -3%, Giardia FBPA inh 16µM* and Tb PYK inh 10%.
O=C(CSC1=Nc2ccccc2C2=NC(CCC(=O)NC3CCCCC3)C(=O)N12)Nc1cccc(C(F)(F)F)c1 (stereo not drawn) was read as Tb PYK inh -7%.
`Cc1cc(C(=O)N2CCC2(C)C(=O)NS(=O)(=O)c2cccc(OC(F)F)c2)nn1C` (stereo not drawn) gave RE007 growth inh 2% and Tb PYK inh 3%.
`COc1ccc(NS(=O)(=O)c2ccc(N3CCCC3)c(NC(=S)Nc3cccc(S(=O)(=O)N(C)C)c3)c2)cc1` gave Cycloheximide cs 33*, Shiga inhibitor 63*, LmPK inh 4% and Giardia FBPA inh 3%.
`Cc1cc(=O)n2nc(N3CCCC(C(=O)NC4CCC(C)CC4)C3)sc2n1` (stereo not drawn) gave Cycloheximide cs 8, Shiga inhibitor 4, RE007 growth inh -3%, LmPK inh 1% and Tb PYK inh 2%.
CCOC(=O)C1CCN(Cc2ccc(OC)cc2OC)CC1 was read as Cycloheximide cs -4, Shiga inhibitor -12, RE007 growth inh 1%, LmPK inh -5%, Giardia FBPA inh inconclusive and Tb PYK inh -5%.
COc1cc(NS(=O)(=O)c2ccc(-n3cccn3)cc2)cc(OC)c1 was read as RE007 growth inh 4% and Tb PYK inh 0%.
Screening NC(=O)NCCC1=CCCCC1 returned Cycloheximide cs -3, Shiga inhibitor -10, RE007 growth inh -8%, LmPK inh 3%, Giardia FBPA inh 6% and Tb PYK inh 3%.
